What all share (conditions): mRNA level, 48 h; actives raise or lower the signal
Read-out in assay [1]: Cytochrome P450 (CYP24A1), CYP24A1 (gene 1591)
The experiment in a line: LTEA_HepaRG_CYP24A1: Life Technologies and Expression Analysis (LTEA) Assay for Cytochrome P450 (CYP24A1) using HepaRG (AID 2283478). In short, it runs like this: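 HepaRG, 48 h chemical exposure, 8-pt half-log CRC from 100 uM, 0.5% DMSO vehicle, duplicates. Endpoint: CYP24A1 mRNA by Fluidigm TaqMan qRT-PCR, normalized ACTB/GAPDH/POLR2A; gain/loss fit vs DMSO.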

Read-out in assay [2]: Cytochrome P450 (CYP1A2), CYP1A2 (gene 1544)
The experiment in a line: LTEA_HepaRG_CYP1A2: Life Technologies and Expression Analysis (LTEA) Assay for Cytochrome P450 (CYP1A2) using HepaRG (AID 2283479). In a few lines: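 CYP1A2 transcript induction or loss, quantified by Fluidigm qRT-PCR against three housekeeping genes, was fitted bidirectionally against 0.5% DMSO controls. Human HepaRG cells received eight half-log concentrations from 100 uM over 48 h.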

Read-out in assay [3]: cysteine-aspartic acid protease (CASP8), CASP8 (gene 841)
The experiment in a line: LTEA_HepaRG_CASP8: Life Technologies and Expression Analysis (LTEA) Assay for cysteine-aspartic acid protease (CASP8) using HepaRG (AID 2283480). In a few lines: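 HepaRG, 48 h exposure, duplicate wells; 8 conc, half-log from 100 uM, 0.5% DMSO. Serum-free induction medium. CASP8 mRNA by TaqMan qRT-PCR, norm. ACTB/GAPDH/POLR2A; gain/loss fitted vs DMSO.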

Read-out in assay [4]: Cytochrome P450 (CYP2B6), CYP2B6 (gene 1555)
The experiment in a line: LTEA_HepaRG_CYP2B6: Life Technologies and Expression Analysis (LTEA) Assay for Cytochrome P450 (CYP2B6) using HepaRG (AID 2283481). In short, it runs like this: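 HepaRG cells plated 48 h, switched to serum-free induction medium, then dosed 48 h (8 points, half-log from 100 uM, 0.5% DMSO). RNA isolated; CYP2B6 expression measured by qRT-PCR; gain or loss fitted relative to DMSO.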

Read-out in assay [5]: Cytochrome P450 2C19 (Homo sapiens) (UniProt P33261)
The assay is described as follows: LTEA_HepaRG_CYP2C19: Life Technologies and Expression Analysis (LTEA) Assay for CYP2C19 using HepaRG (AID 2283482). In a few lines:
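Transcript levels of CYP2C19 were quantified by qRT-PCR after HepaRG cells were treated for 48 hours with test chemicals up to 100 uM (eight half-log concentrations, 0.5% DMSO vehicle). Gain or loss of signal was fitted relative to DMSO.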

Read-out in a further assay: CYP2C8 (gene 1558)
The assay is described as follows: LTEA_HepaRG_CYP2C8: Life Technologies and Expression Analysis (LTEA) Assay for CYP2C8 using HepaRG (AID 2283483). In short, it runs like this: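 CYP2C8 mRNA induction or loss, by qRT-PCR normalized to ACTB/GAPDH/POLR2A, is read in HepaRG cells after 48 h treatment. Concentrations run from 100 uM down in half-log dilutions, with 0.5% DMSO as vehicle and baseline.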

Read-out in a further assay: CYP2C9 (gene 1559)
The experiment in a line: LTEA_HepaRG_CYP2C9: Life Technologies and Expression Analysis (LTEA) Assay for CYP2C9 using HepaRG (AID 2283484). In short, it runs like this:
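Cells plated 48 h, switched to serum-free induction medium, then treated in duplicate for 48 h at eight concentrations (max 100 uM, 0.5% DMSO). RNA then analysed by qRT-PCR for CYP2C9; curves fitted in both directions relative to DMSO.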

Read-out in a further assay: CYP2E1 (gene 1571)
The assay is described as follows: LTEA_HepaRG_CYP2E1: Life Technologies and Expression Analysis (LTEA) Assay for CYP2E1 using HepaRG (AID 2283485). In short, it runs like this:
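HepaRG cells, plated 48 h, then exposed 48 h in serum-free induction medium to eight half-log concentrations from 100 uM in 0.5% DMSO, duplicate. CYP2E1 mRNA by qRT-PCR, normalized to ACTB/GAPDH/POLR2A; bidirectional fit versus DMSO.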

Read-out in another assay: CYP4A11 (gene 1579)
The experiment in a line: LTEA_HepaRG_CYP4A11: Life Technologies and Expression Analysis (LTEA) Assay for CYP4A11 using HepaRG (AID 2283486). In short, it runs like this: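 HepaRG, 48 h chem exposure, 8 conc (100 uM top, half-log), 0.5% DMSO vehicle; qRT-PCR readout, housekeeping-gene normalized; bidirectional curve fit vs DMSO baseline.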

Read-out in assay [6]: Pro-epidermal growth factor (Homo sapiens) (UniProt P01133)
The assay is described as follows: LTEA_HepaRG_EGF: Life Technologies and Expression Analysis (LTEA) Assay for Epidermal growth factor (EGF) using HepaRG (AID 2283489). In short, it runs like this:
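HepaRG, 48 h dosing, 100 uM top, half-log x8, 0.5% DMSO. Readout: TaqMan qRT-PCR (Fluidigm array), housekeeping-normalized. Gain or loss of signal fit vs DMSO.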

Read-out in assay [7]: Early growth response protein 1 (EGR1) transcription factor, EGR1 (gene 1958)
The assay is described as follows: LTEA_HepaRG_EGR1: Life Technologies and Expression Analysis (LTEA) Assay for Early growth response protein 1 (EGR1) transcription factor using HepaRG (AID 2283490). In short, it runs like this: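 Read-out is EGR1 mRNA level by qRT-PCR, normalized to three housekeeping genes and analysed for gain or loss of signal against 0.5% DMSO. Source cells: human HepaRG, treated 48 h at up to 100 uM in half-log dilutions.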

Read-out in assay [8]: Ezrin (EZR), EZR (gene 7430)
The experiment in a line: LTEA_HepaRG_EZR: Life Technologies and Expression Analysis (LTEA) Assay for Ezrin (EZR) using HepaRG (AID 2283491). In a few lines: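 Gain or loss of EZR mRNA is scored relative to 0.5% DMSO in human HepaRG cultures treated 48 h with test chemicals in duplicate, eight half-log concentrations from 100 uM.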

Read-out in assay [9]: Cytochrome P450 3A7 (Homo sapiens) (UniProt P24462)
The assay is described as follows: LTEA_HepaRG_CYP3A7: Life Technologies and Expression Analysis (LTEA) Assay for CYP3A7 using HepaRG (AID 2283492). In short, it runs like this:
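Human HepaRG liver cells, 48 h post-plating, switched to serum-free induction medium and exposed in duplicate for 48 h. Dosing: 100 uM top, half-log dilutions, 8 points, 0.5% DMSO vehicle. Read-out: CYP3A7 mRNA, gain or loss fitted against DMSO baseline.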

Read-out in a further assay: CYP3A5 (gene 1577)
The assay is described as follows: LTEA_HepaRG_CYP3A5: Life Technologies and Expression Analysis (LTEA) Assay for CYP3A5 using HepaRG (AID 2283493). In a few lines: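 HepaRG cells, plated 48 h then in serum-free induction medium, dosed in duplicate for 48 h with eight half-log concentrations up to 100 uM in 0.5% DMSO. Gene mRNA by Fluidigm TaqMan qRT-PCR, normalized to ACTB, GAPDH, POLR2A.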

Read-out in assay [10]: Fatty Acid-Binding Protein 1 (FABP1), FABP1 (gene 2168)
The assay is described as follows: LTEA_HepaRG_FABP1: Life Technologies and Expression Analysis (LTEA) Assay for Fatty Acid-Binding Protein 1 (FABP1) using HepaRG (AID 2283494). In a few lines: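 HepaRG, 48 h post-plating switched to serum-free induction medium, then dosed 48 h (duplicate, 8 pts, ≤100 uM, 0.5% DMSO). RNA → Fluidigm TaqMan qRT-PCR, FABP1 normed to ACTB/GAPDH/POLR2A. Bidirectional curve fit vs DMSO.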

Read-out in assay [11]: Cytochrome P450 7A1 (Homo sapiens) (UniProt P22680)
The experiment in a line: LTEA_HepaRG_CYP7A1: Life Technologies and Expression Analysis (LTEA) Assay for Cytochrome P450 7A1 (CYP7A1) using HepaRG (AID 2283496). In a few lines: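 HepaRG cells plated 48 h, then switched to serum-free induction medium and exposed in duplicate for 48 h to 8-point half-log series from 100 uM in 0.5% DMSO. CYP7A1 mRNA by qRT-PCR (TaqMan), normalized to ACTB/GAPDH/POLR2A; bidirectional fit versus DMSO.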

Read-out in assay [12]: Glutathione S-Transferase (GSTA2), GSTA2 (gene 2939)
The experiment in a line: LTEA_HepaRG_GSTA2: Life Technologies and Expression Analysis (LTEA) Assay for Glutathione S-Transferase (GSTA2) using HepaRG (AID 2283497). In a few lines:
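HepaRG, 48 h dosing, 8-pt half-log CRC from 100 uM, 0.5% DMSO vehicle, n=2; RNA → Fluidigm TaqMan qRT-PCR; GSTA2 vs ACTB/GAPDH/POLR2A; gain/loss fit vs DMSO.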

Read-out in assay [13]: Cytochrome P450 4A22 (Homo sapiens) (UniProt Q5TCH4)
The assay is described as follows: LTEA_HepaRG_CYP4A22: Life Technologies and Expression Analysis (LTEA) Assay for Cytochrome P450 4A22 (CYP4A22) using HepaRG (AID 2283495). In short, it runs like this: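 Readout is CYP4A22 transcript induction or loss, quantified by qRT-PCR and normalized to ACTB, GAPDH and POLR2A. Human HepaRG cells receive test chemicals for 48 h at eight half-log concentrations from 100 uM in 0.5% DMSO.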

The structures appear in SMILES notation. Calls of active or inactive are those of the source. How the source made its calls: active means hit-call score of the fitted dose curve at least 0.9, where 1 is the maximum; inactive means score below 0.9.

Usually AC50 stands for the concentration at which the activity in the assay is half-maximal.

Sequence of Cytochrome P450 3A7 (Homo sapiens) (P24462 whole entry, looked up): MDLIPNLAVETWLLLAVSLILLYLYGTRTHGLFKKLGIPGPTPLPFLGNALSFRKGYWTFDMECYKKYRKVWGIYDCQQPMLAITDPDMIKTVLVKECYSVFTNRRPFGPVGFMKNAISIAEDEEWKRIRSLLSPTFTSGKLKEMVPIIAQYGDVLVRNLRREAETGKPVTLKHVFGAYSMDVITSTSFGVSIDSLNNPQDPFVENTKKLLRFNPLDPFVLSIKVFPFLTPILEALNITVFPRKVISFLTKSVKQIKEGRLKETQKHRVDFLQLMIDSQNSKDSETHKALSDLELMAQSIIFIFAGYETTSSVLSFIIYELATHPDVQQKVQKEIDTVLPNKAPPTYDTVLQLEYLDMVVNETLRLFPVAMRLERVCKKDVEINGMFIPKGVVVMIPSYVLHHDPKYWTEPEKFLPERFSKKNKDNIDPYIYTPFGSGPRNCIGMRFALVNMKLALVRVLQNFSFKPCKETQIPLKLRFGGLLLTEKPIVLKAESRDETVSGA
Sequence of Cytochrome P450 2C19 (Homo sapiens) (P33261 whole entry, looked up): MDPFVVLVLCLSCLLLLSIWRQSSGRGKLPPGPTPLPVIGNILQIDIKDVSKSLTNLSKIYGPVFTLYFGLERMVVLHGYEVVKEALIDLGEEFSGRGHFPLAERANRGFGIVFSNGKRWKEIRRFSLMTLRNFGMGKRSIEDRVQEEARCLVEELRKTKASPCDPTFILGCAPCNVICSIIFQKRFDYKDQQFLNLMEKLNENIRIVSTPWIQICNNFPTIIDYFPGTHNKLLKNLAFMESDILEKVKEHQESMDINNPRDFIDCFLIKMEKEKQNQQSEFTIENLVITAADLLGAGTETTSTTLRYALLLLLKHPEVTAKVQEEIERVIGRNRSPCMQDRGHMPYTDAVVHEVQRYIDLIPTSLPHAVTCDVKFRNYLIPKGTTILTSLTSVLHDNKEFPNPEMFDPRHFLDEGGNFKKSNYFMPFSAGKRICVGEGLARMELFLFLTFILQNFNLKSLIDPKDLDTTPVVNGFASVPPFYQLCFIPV

On to `COS(C)(=O)=O`, for which the compound was classed as inactive (in assay [1]; in assay [2]; in assay [3]; in assay [4]; in [5]; with CYP2C8 (gene 1558)). Moreover, the compound was called inactive (with CYP2C9 (gene 1559); with CYP2E1 (gene 1571); with CYP4A11 (gene 1579); in [6]; in assay [7]; in [8]). In addition, the compound was called inactive (in [9]; with CYP3A5 (gene 1577); in assay [10]; in assay [11]; in assay [12]).
For `COCc1nnc(-c2ccc[n+]([O-])c2)n1-c1c(Cl)c(Cl)cc2[nH]c(=O)c(=O)[nH]c12`, the compound was classed as inactive (in assay [1]; in assay [2]; in [3]; in assay [5]; with CYP2C8 (gene 1558); in the assay with CYP2C9 (gene 1559)). The compound was classed as inactive (with CYP2E1 (gene 1571); with CYP4A11 (gene 1579); in assay [6]; in assay [7]; in assay [8]; in [9]). The call (with CYP3A5 (gene 1577); in [10]; in [13]; in [11]; in assay [12]) was inactive. In addition, the AC50 in [4] is 14.6 µM (active).
Regarding `O=C(O)c1ccc2c(c1)nc(C(=O)NC1CCN(C3CC3)CC1)n2Cc1cc(-c2ccc(Cl)s2)on1`, the result (in [1]; in [2]; in [3]; in assay [4]; in [5]; with CYP2C8 (gene 1558)) was inactive. The compound was called inactive (with CYP2C9 (gene 1559); with CYP2E1 (gene 1571); in the assay with CYP4A11 (gene 1579); in assay [6]; in [7]; in assay [8]). Moreover, the outcome (in assay [9]; with CYP3A5 (gene 1577); in assay [10]; in assay [11]; in assay [12]) was inactive.

For the origin of these results see PubChem BioAssay (EPA / NIEHS).
